Results as given in PubChem BioAssay (NCATS).
Records with an inconclusive call do not appear. Where a call stands in place of a potency, no number is given. A number with no mark means an inactive call. The source made the active and inactive calls. Unless noted, calls come from the whole dose curve; as a rule, active = well fitted curve in the direction sought with a large enough effect; inconclusive = small, poorly fitted or top-dose-only effect, or another doubt; inactive = no such curve, though single readings can be large; an effect the other way counts as inactive or inconclusive.

What was measured:
[1] = qHTS to identify inhibitors of the type 1 interferon - major histocompatibility complex class I in skeletal muscle: primary screen against the NCATS Pharmaceutical Collection (AID 1347407);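 note: luminescence of HiBiT knocked into endogenous HLA-B as interferon-induced MHC class I level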
Outline: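 Luminescence from HiBiT-tagged endogenous HLA-B*08:01 served as the read-out of IFN-beta-induced MHC class I in CRISPR-engineered C25cl48 myoblasts. Cells received 4 ng/ml IFN-beta plus compound (high final 46 uM, […]) for 24 h.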

[2] = molecular target: Protein phosphatase 1D (Homo sapiens) (UniProt O15297); experiment: RapidFire Mass Spectrometry qHTS Assay for Modulators of WT P53-Induced Phosphatase 1 (WIP1) (AID 1347424);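 note: amount of dephosphorylated VEPPL-S-QETFS peptide product formed by WIP1; series mostly up to about 63 µM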
Outline: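 RapidFire mass spectrometry measured dephosphorylated peptide after 5 min room-temperature reaction of 2 uM VEPPL-pS-QETFS with 10 nM WIP1 (50 mM Tris-HCl pH 7.5, 30 mM MgCl2, 0.1 mM EGTA, BSA), following 1 hr compound preincubation; 1 uM isotope-labelled product standard.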

[3] = Primary qHTS for inhibitors of La Crosse Virus (LACV) - induced cell death in SH-SY5Y cells (AID 1508616);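 note: top concentration of the series differs between compounds; higher means more rescue of cells from virus-induced death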
Outline: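 SH-SY5Y, 6000 cells/well; cpd via pin tool in DMSO; LACV 0.01 MOI; 6 d 37C 5% CO2; ATPLite, 5 min RT; luminescence normalized to ±virus DMSO controls.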

[4] = molecular target: Calcium and integrin-binding protein 1 (Homo sapiens) (UniProt Q99828); experiment: Primary qHTS for Identification of Calcium Integrin Binding Protein 1 (CIB1) Competitor (AID 1508620);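 note: GST tagged CIB1 binding a fluorescein labelled alphaIIb integrin peptide tracer; top concentration of the series differs between compounds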
Outline: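 CIB1-GST (1 uM final) and compound incubated 15 min at room temperature before adding FITC-alphaIIb peptide tracer (100 nM final). Competition for binding read by fluorescence polarization (ex 480, em 540) after another 15 min at room temperature.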

[5] = Primary qHTS for small molecule stabilizers of the endoplasmic reticulum resident proteome: Secreted ER Calcium Modulated Protein (SERCaMP) assay (AID 1508630)
Outline: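 The SH-SY5Y reporter protocol was run at 3 concentrations up to 38.3 uM (primary) or 11 concentrations (follow-up): 16 h compound, 100 nM thapsigargin for 4 h, then extracellular luciferase luminescence.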

[6] = A High-Content qHTS Against Drug Library for the Identification of Small Molecules that Inhibit DYT1 Early Onset Primary Dystonia-Associated Cell Pathology (AID 1645839; calls by dose curve; note: series mostly up to about 46 µM)
Outline: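 High-content imaging quantified EGFP-TorsinA mislocalization in HEK293-derived cells inducibly expressing DYT1 mutant torsinA, after 48 h exposure to compound given together with tetracycline induction. Cell count served as a toxicity channel alongside %pathology.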

[7] = molecular target: Cytochrome P450 2D6 (Homo sapiens) (UniProt P10635); experiment: Cytochrome P450 family 2 subfamily D member 6 (CYP2D6) small molecule antagonists: luciferase biochemical (cell-free) qHTS assay (AID 1645840; active = well fitted curve in the direction sought with a large enough effect in the repeat runs; an effect the other way counts as inactive or inconclusive; note: nearly all actives have a fitted effect of over 55% in size; note: potency is the fitted concentration of half-maximal effect; for activity change, negative = inhibition: series mostly up to about 57 µM)
Outline: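 P450-Glo CYP2D6 system: proluciferin substrate converted by enzyme to luciferin, read by luminescence proportional to activity. Enzyme-substrate mix with compound 10 min at room temperature, then NADPH regeneration 1 h before detection reagent.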

[8] = molecular target: Protein phosphatase 1D (Homo sapiens) (UniProt O15297); experiment: Rhodamine-PBP qHTS Assay for Modulators of WT P53-Induced Phosphatase 1 (WIP1) (AID 1347425)
Outline: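 The read-out is the change in Rhodamine-PBP fluorescence (f1 - f0, ex 525/em 598 nm) as Pi is released, read each minute for 11 min. Final reaction: 5 nM WIP1, 10 uM phosphopeptide VEPPL-pS-QETFS, 10 uM Rh-PBP, 50 mM Tris-HCl pH 7.5, 30 mM MgCl2. Compound was preincubated with enzyme for 1 hour at room temperature.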

[9] = Counterscreen qHTS for small molecule stabilizers of the endoplasmic reticulum resident proteome: GLuc-NoTag assay (AID 1508627); note: potency is the fitted concentration of half-maximal effect; for activity change, negative = inhibition: series mostly up to about 76 µM
Outline: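 Counterscreen line: SH-SY5Y-GLuc-NoTag cells, treated with compound 19 hr before a 4 hr, 100 nM thapsigargin calcium depletion. Secreted Gaussia luciferase in the medium was measured by luminescence after coelenterazine was added (0.07x final), with cells unlysed.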

[10] = Confirmatory qHTS for small molecule stabilizers of the endoplasmic reticulum resident proteome: Secreted ER Calcium Modulated Protein (SERCaMP) assay (AID 1508628); note: series mostly up to about 76 µM; nearly all actives have a fitted effect of over 40% in size
Outline: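 Reporter secretion upon ER calcium depletion (100 nM thapsigargin, 4 h, 37C) is measured as medium luminescence with coelenterazine, after 16 h compound pretreatment of SH-SY5Y-GLuc-SERCaMP cells; primary at three concentrations up to 38.3 uM, follow-up at 11 (up to 76.6 uM).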

[11] = Cell Viability qHTS for small molecule stabilizers of the endoplasmic reticulum resident proteome (AID 1508629); conditions: cell viability counter-screen, 100 nM thapsigargin for final 4 h;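 note: human SH-SY5Y neuroblastoma cells carrying the GLuc-SERCaMP reporter; compound exposure about 46 h in total before the viability read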
[12] = molecular target: Calcium and integrin-binding protein 1 (Homo sapiens) (UniProt Q99828); experiment: Confirmatory qHTS for Identification of Calcium Integrin Binding Protein 1 (CIB1) Competitor (AID 1508617); note: nearly all actives have a fitted effect of over 65% in size
Outline: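 Compounds at up to 114 uM final met 1 uM GST-tagged CIB1 for 15 min at room temperature (HEPES pH 7.4, 5 mM CaCl2). FITC-labelled alphaIIb peptide, 100 nM, added; polarization read after 15 min more.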

Chain of Cytochrome P450 2D6 (Homo sapiens) (P10635 whole entry, looked up): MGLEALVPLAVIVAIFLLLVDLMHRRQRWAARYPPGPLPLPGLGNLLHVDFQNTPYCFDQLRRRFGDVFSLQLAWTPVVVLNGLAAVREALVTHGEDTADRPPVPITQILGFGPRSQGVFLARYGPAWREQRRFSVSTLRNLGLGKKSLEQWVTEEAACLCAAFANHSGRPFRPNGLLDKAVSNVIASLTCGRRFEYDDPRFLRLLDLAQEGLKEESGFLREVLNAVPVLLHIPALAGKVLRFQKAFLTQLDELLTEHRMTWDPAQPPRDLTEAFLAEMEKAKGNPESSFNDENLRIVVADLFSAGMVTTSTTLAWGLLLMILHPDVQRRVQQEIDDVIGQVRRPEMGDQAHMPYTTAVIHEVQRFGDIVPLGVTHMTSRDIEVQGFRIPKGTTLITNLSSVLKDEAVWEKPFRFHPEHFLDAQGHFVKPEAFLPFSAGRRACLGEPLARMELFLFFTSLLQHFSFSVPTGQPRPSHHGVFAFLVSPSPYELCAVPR
Chain of Protein phosphatase 1D (Homo sapiens) (O15297 whole entry, looked up): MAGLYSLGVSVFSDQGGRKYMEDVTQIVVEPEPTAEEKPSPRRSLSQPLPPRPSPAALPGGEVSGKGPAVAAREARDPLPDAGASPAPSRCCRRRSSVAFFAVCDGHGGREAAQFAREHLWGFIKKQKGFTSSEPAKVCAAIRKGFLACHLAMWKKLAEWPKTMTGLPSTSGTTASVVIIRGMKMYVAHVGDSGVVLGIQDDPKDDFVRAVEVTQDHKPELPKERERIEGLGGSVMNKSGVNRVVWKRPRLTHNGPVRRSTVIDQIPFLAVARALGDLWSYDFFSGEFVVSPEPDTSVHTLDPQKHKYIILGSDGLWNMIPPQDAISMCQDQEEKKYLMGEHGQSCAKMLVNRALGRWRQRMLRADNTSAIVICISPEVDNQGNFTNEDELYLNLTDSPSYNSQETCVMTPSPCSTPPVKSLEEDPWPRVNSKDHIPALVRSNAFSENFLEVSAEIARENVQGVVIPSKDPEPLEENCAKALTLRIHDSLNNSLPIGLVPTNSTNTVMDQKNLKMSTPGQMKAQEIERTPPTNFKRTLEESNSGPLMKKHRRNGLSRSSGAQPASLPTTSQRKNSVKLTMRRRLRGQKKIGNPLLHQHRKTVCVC
Chain of Calcium and integrin-binding protein 1 (Homo sapiens) (Q99828 whole entry, looked up): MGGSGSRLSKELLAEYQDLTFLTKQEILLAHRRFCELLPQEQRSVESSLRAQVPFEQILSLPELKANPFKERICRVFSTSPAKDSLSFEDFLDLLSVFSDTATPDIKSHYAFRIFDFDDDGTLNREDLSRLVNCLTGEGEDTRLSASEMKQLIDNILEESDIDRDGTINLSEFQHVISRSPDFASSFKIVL

## CCOc1nc2cccc(C(=O)O)c2n1Cc1ccc(-c2ccccc2-c2nn[nH]n2)cc1
[1]
  Potency: inactive
[2]
  outcome: inactive
[3]
  outcome: inactive
[4]
  outcome: inactive
[5]
  Potency: inactive
[6]
  Potency: inactive

## CC(C)(C)C(=O)C(Oc1ccc(Cl)cc1)n1ccnc1 (stereo not given)
[1]
  Potency: inactive
[2]
  outcome: inactive
[3]
  outcome: inactive
[4]
  outcome: inactive
[5]
  Potency: inactive
[6]
  Potency: inactive
[7]
  Potency: 17.4 µM (active)

## O=C(O)Cc1sc(-c2ccccc2)nc1-c1ccc(Cl)cc1
[1]
  Potency: inactive
[2]
  outcome: inactive
[8]
  outcome: inactive
[3]
  outcome: inactive
[5]
  Potency: inactive
[6]
  Potency: inactive
[7]
  Potency: inactive

## Cc1cccc(Nc2cc(Cl)nc(SCC(=O)O)n2)c1C
[1]
  Potency: inactive
[2]
  outcome: inactive
[3]
  outcome: inactive
[4]
  outcome: inactive
[5]
  Potency: inactive
[6]
  Potency: inactive
[7]
  Potency: inactive

## Cc1cc2nc3c(=O)[nH]c(=O)nc-3n(C[C@H](O)[C@H](O)[C@H](O)CO)c2cc1C
[1]
  Potency: inactive
[2]
  outcome: inactive
[8]
  outcome: inactive
[3]
  outcome: inactive
[9]
  Potency: inactive
[10]
  Potency: inactive
[11]
  max response: 11.4%
[6]
  Potency: inactive

## O=C1O[C@H]([C@@H](O)CO)C(O)=C1O
[1]
  Potency: inactive
[2]
  outcome: inactive
[8]
  outcome: inactive
[3]
  outcome: inactive
[6]
  Potency: inactive
[7]
  Potency: inactive

## O=c1[nH]c(=O)c2[nH]c(=O)[nH]c2[nH]1
[1]
  activity change, negative = inhibition: -11.3% [at 9.18 µM]
[2]
  activity change, negative = inhibition: -6.34% [at 12.6 µM]
[3]
  activity change: 1.46% [at 0.858 µM]
[4]
  outcome: inactive
[5]
  activity change, negative = inhibition: -1.24% [at 7.35 µM]
[6]
  % pathology change, negative = correction: 7.44% [at 9.22 µM]
[7]
  activity change, negative = inhibition: 4.14% [at 11.5 µM]

## CC1(C)OC(=O)NC1=O
[1]
  Potency: inactive
[2]
  outcome: inactive
[3]
  outcome: inactive
[4]
  outcome: inactive
[6]
  Potency: inactive
[7]
  Potency: inactive

## C[C@@H](O)[C@H](N)C(=O)O
[1]
  Potency: inactive
[2]
  outcome: inactive
[8]
  outcome: inactive
[3]
  outcome: inactive
[6]
  Potency: inactive
[7]
  Potency: inactive

## CCCCC/C(C=O)=C\c1ccccc1
[1]
  Potency: inactive
[2]
  outcome: inactive
[8]
  outcome: inactive
[3]
  outcome: inactive
[4]
  outcome: inactive
[6]
  Potency: inactive
[7]
  Potency: inactive

## O=S(=O)(O)NC1CCCCC1
[1]
  Potency: inactive
[2]
  outcome: inactive
[8]
  outcome: inactive
[3]
  outcome: inactive
[4]
  outcome: inactive
[6]
  Potency: inactive
[7]
  Potency: inactive

## NCCNCCNCCN
[1]
  Potency: inactive
[2]
  outcome: inactive
[8]
  outcome: inactive
[3]
  outcome: inactive
[6]
  Potency: inactive

## CC(=O)CCC(=O)O
[1]
  Potency: inactive
[2]
  outcome: inactive
[3]
  outcome: inactive
[4]
  outcome: inactive
[5]
  Potency: inactive
[6]
  Potency: inactive
[7]
  Potency: inactive

## C/C(=C(\CCOP(=O)(O)O)SC(=O)c1ccccc1)N(C=O)Cc1cnc(C)nc1N
[1]
  activity change, negative = inhibition: -12.9% [at 3.83 µM]
[2]
  activity change, negative = inhibition: 3.91% [at 6.17 µM]
[3]
  activity change: -1.14% [at 0.431 µM]
[4]
  activity change, negative = inhibition: -4.19% [at 12.4 µM]
[6]
  % pathology change, negative = correction: -4.46% [at 4.63 µM]

## CCN(CC)CCSC(=O)C(c1ccccc1)c1ccccc1
[1]
  Potency: inactive
[2]
  outcome: inactive
[3]
  outcome: inactive
[4]
  outcome: inactive
[6]
  Potency: inactive
[7]
  Potency: 5.49 µM (active)

## O=C1O[C@H](CO)[C@@H](O)[C@H](O)[C@H]1O
[1]
  Potency: inactive
[2]
  outcome: inactive
[8]
  outcome: inactive
[3]
  outcome: inactive
[5]
  Potency: inactive
[6]
  Potency: inactive
[7]
  Potency: inactive

## O=Cc1ccccc1C=O
[1]
  Potency: inactive
[2]
  outcome: inactive
[8]
  outcome: inactive
[3]
  outcome: inactive
[4]
  outcome: inactive
[6]
  Potency: inactive
[7]
  Potency: inactive

## Cc1cc(O)cc2c1O[C@](C)(CCC[C@H](C)CCC[C@H](C)CCCC(C)C)CC2
[1]
  Potency: inactive
[2]
  outcome: inactive
[3]
  outcome: inactive
[4]
  outcome: inactive
[5]
  Potency: inactive
[6]
  Potency: inactive
[7]
  Potency: inactive

## CCCCOc1cc(C(=O)OCCN(CC)CC)ccc1N
[1]
  Potency: inactive
[2]
  outcome: inactive
[3]
  outcome: inactive
[4]
  outcome: inactive
[6]
  Potency: inactive

## Oc1cccc(O)c1
[1]
  Potency: inactive
[2]
  outcome: inactive
[8]
  outcome: inactive
[3]
  outcome: inactive
[6]
  Potency: inactive
[7]
  Potency: inactive

## CCOC(=O)c1ccc(O)cc1
[1]
  Potency: inactive
[2]
  outcome: inactive
[3]
  outcome: inactive
[4]
  outcome: inactive
[5]
  Potency: inactive
[6]
  Potency: inactive

## CCN(CC)C(=O)Nc1ccc(OCC(O)CNC(C)(C)C)c(C(C)=O)c1 (stereo not given)
[1]
  Potency: inactive
[2]
  outcome: inactive
[3]
  outcome: inactive
[4]
  outcome: inactive
[5]
  Potency: inactive
[6]
  Potency: inactive
[7]
  Potency: inactive

## O=c1[nH]cnc2c1ncn2[C@@H]1O[C@H](CO)[C@@H](O)[C@H]1O
[1]
  Potency: inactive
[2]
  outcome: inactive
[8]
  outcome: inactive
[3]
  outcome: inactive
[4]
  outcome: inactive
[6]
  Potency: inactive
[7]
  Potency: inactive

## CC(=O)NC(Cc1ccccc1)C(=O)O (stereo not given)
[1]
  Potency: inactive
[2]
  outcome: inactive
[3]
  outcome: inactive
[12]
  Potency: inactive
[4]
  outcome: inactive
[6]
  Potency: inactive
[7]
  Potency: inactive

## CN(C)CCCN1c2ccccc2CCc2ccccc21
[9]
  Potency: inactive

## CSc1ccc2c(c1)N(CCC1CCCCN1C)c1ccccc1S2 (stereo not given)
[9]
  Potency: 50.1 µM (active)

## Cc1c(O)cccc1C(=O)N[C@@H](CSc1ccccc1)[C@H](O)CN1C[C@H]2CCCC[C@H]2C[C@H]1C(=O)NC(C)(C)C
[11]
  max response: 7.19%

## CC(C)(C)[C@]1(O)CCN2C[C@H]3c4ccccc4CCc4cccc(c43)[C@@H]2C1
[11]
  max response: 16.4%
